Test results from PubChem BioAssay (NCI).
Compounds without any hit were thinned out: in the full panel of roughly 83,000, 20% have a hit.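 Growth was measured after 48 h exposure to one concentration of compound in 96-well plates. Values under 10 count as active.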 The source made the active and inactive calls.

Experiments:
Assay in all cases: NCI-60 one-dose screen, 48 h (100 = growth as untreated, 0 = no growth, -100 = all killed)
Settings in all cases: 10 µM unless noted
DU-145 prostate = tested on: DU-145 prostate
K-562 leukemia = tested on: K-562 leukemia
MALME-3M melanoma = tested on: MALME-3M melanoma
MDA-MB-231 breast = tested on: MDA-MB-231 breast
RXF 393 renal = tested on: RXF 393 renal
SF-268 CNS = tested on: SF-268 CNS
SF-295 CNS = tested on: SF-295 CNS
SF-539 CNS = tested on: SF-539 CNS
UACC-257 melanoma = tested on: UACC-257 melanoma
M14 melanoma = tested on: M14 melanoma
HCT-15 colon = tested on: HCT-15 colon
HT29 colon = tested on: HT29 colon
SNB-75 CNS = tested on: SNB-75 CNS
SNB-19 CNS = tested on: SNB-19 CNS
PC-3 prostate = tested on: PC-3 prostate
SK-MEL-5 melanoma = tested on: SK-MEL-5 melanoma
UACC-62 melanoma = tested on: UACC-62 melanoma
LOX IMVI melanoma = tested on: LOX IMVI melanoma
SK-MEL-28 melanoma = tested on: SK-MEL-28 melanoma
U251 CNS = tested on: U251 CNS

Measured: growth

COc1ccc(/C=N\N2CCOCC2)cc1OC1CCCC1
inactive: DU-145 prostate 102% | K-562 leukemia 108% | MALME-3M melanoma 127% | MDA-MB-231 breast 110% | RXF 393 renal 113% | SF-268 CNS 94.8% | SF-295 CNS 98.1% | SF-539 CNS 94.9% | UACC-257 melanoma 102% | M14 melanoma 92.7% | HCT-15 colon 104% | HT29 colon 106% | SNB-75 CNS 86.8% | SNB-19 CNS 95.8% | PC-3 prostate 101% | SK-MEL-5 melanoma 99.3% | UACC-62 melanoma 92.7% | LOX IMVI melanoma 101% | SK-MEL-28 melanoma 116%

Fc1ccccc1Nc1ccc2nnc(-c3ccncc3)n2n1
inactive: DU-145 prostate 110% | K-562 leukemia 93.4% | MALME-3M melanoma 103% | MDA-MB-231 breast 101% | RXF 393 renal 113% | SF-268 CNS 101% | SF-295 CNS 112% | SF-539 CNS 106% | UACC-257 melanoma 105% | M14 melanoma 104% | HCT-15 colon 95.6% | HT29 colon 103% | SNB-75 CNS 101% | SNB-19 CNS 100% | PC-3 prostate 101% | SK-MEL-5 melanoma 103% | UACC-62 melanoma 107% | LOX IMVI melanoma 95.6%

COc1ccc(-c2nc(Nc3ccc(F)cc3)nc(Nc3ccc4c(c3)nc(C)n4Cc3ccccc3)n2)cc1
inactive: DU-145 prostate 54.7% | K-562 leukemia 16.1% | MALME-3M melanoma 52.8% | MDA-MB-231 breast 31.2% | RXF 393 renal 35.7% | SF-268 CNS 46.9% | SF-295 CNS 49% | SF-539 CNS 67.8% | UACC-257 melanoma 43.8% | M14 melanoma 38.9% | HCT-15 colon 33.4% | SNB-75 CNS 68% | SNB-19 CNS 60.7% | U251 CNS 39.2% | SK-MEL-5 melanoma 47.1% | LOX IMVI melanoma 38.9% | SK-MEL-28 melanoma 56.6%
active: HT29 colon 8.87%

CCN(C(=O)c1ccc2c3c(cccc13)C=C2)c1ccccc1
inactive: DU-145 prostate 113% | K-562 leukemia 82.7% | MALME-3M melanoma 90.1% | MDA-MB-231 breast 103% | RXF 393 renal 102% | SF-268 CNS 107% | SF-295 CNS 93.6% | SF-539 CNS 97.4% | UACC-257 melanoma 97% | M14 melanoma 94.5% | HCT-15 colon 88.7% | HT29 colon 88.8% | SNB-75 CNS 88.9% | SNB-19 CNS 93.7% | PC-3 prostate 83.7% | SK-MEL-5 melanoma 93.9% | UACC-62 melanoma 80.3% | LOX IMVI melanoma 108% | SK-MEL-28 melanoma 108%

COc1cc(C2=NN(c3ccc(S(N)(=O)=O)cc3)C(c3ccc(Cl)cc3)C2)cc(OC)c1OC (centres undefined)
inactive: DU-145 prostate 65.9% | K-562 leukemia 18.7% | MALME-3M melanoma 85.7% | MDA-MB-231 breast 43.7% | RXF 393 renal 34.8% | SF-268 CNS 48.2% | SF-295 CNS 25% | SF-539 CNS 69.1% | UACC-257 melanoma 57.5% | M14 melanoma 45.7% | HCT-15 colon 43.1% | HT29 colon 32.1% | SNB-75 CNS 41.5% | SNB-19 CNS 56.5% | U251 CNS 23.9% | SK-MEL-5 melanoma 27.5% | LOX IMVI melanoma 42.5% | SK-MEL-28 melanoma 44.3%

COc1cc(/C=C/C(=O)C(=Cc2ccc(F)c(F)c2)C(=O)/C=C/c2ccc(O)c(OC)c2)ccc1O
active: RXF 393 renal -32.5% | M14 melanoma 2.1% | HT29 colon -31.4% | LOX IMVI melanoma -82.5%
inactive: DU-145 prostate 17.3% | K-562 leukemia 13.7% | MALME-3M melanoma 51% | MDA-MB-231 breast 13.1% | SF-268 CNS 20% | SF-295 CNS 53.7% | SF-539 CNS 26.9% | UACC-257 melanoma 47.3% | HCT-15 colon 26% | SNB-75 CNS 38.3% | SNB-19 CNS 63.1% | U251 CNS 18.8% | SK-MEL-5 melanoma 40.9% | SK-MEL-28 melanoma 36%

COc1ccc(-c2c3c(N)c4c(nc3nc3c2c(C)nn3-c2ccccc2)CCCC4)cc1
inactive: DU-145 prostate 80.4% | K-562 leukemia 11.9% | MALME-3M melanoma 113% | MDA-MB-231 breast 76.1% | RXF 393 renal 84.2% | SF-268 CNS 86% | SF-295 CNS 84.9% | SF-539 CNS 91.8% | UACC-257 melanoma 108% | M14 melanoma 87.9% | HCT-15 colon 68.2% | HT29 colon 21.1% | SNB-75 CNS 78.6% | SNB-19 CNS 103% | PC-3 prostate 64.9% | SK-MEL-5 melanoma 90.9% | UACC-62 melanoma 92.9% | LOX IMVI melanoma 92.6% | SK-MEL-28 melanoma 96.9%

Cc1nc2cc(Nc3nc(Nc4ccc(F)cc4)nc(N4CCCC4)n3)ccc2n1Cc1ccccc1
inactive: SNB-19 CNS 33.6%
active: DU-145 prostate -41.5% | K-562 leukemia 0.0326% | MALME-3M melanoma -61.6% | MDA-MB-231 breast -59.7% | RXF 393 renal -83.5% | SF-268 CNS -26.3% | SF-295 CNS -26.8% | SF-539 CNS -25% | UACC-257 melanoma -22.7% | M14 melanoma -48.1% | HCT-15 colon -33.4% | HT29 colon -76.1% | SNB-75 CNS -15.1% | SK-MEL-5 melanoma -53.4% | LOX IMVI melanoma -86% | SK-MEL-28 melanoma -10.6%

COC(=O)[C@H]1CCCN1C(=O)[C@H]1CCCN1C(=O)[C@@H](Cc1c[nH]c2ccccc12)NC(=S)Nc1cc(C(F)(F)F)cc(C(F)(F)F)c1
active: SF-295 CNS -50.5%
inactive: DU-145 prostate 51.7% | K-562 leukemia 34.2% | MALME-3M melanoma 47.4% | MDA-MB-231 breast 44.5% | RXF 393 renal 56.3% | SF-268 CNS 36.1% | SF-539 CNS 74.4% | UACC-257 melanoma 75.4% | M14 melanoma 44.4% | HCT-15 colon 55.5% | HT29 colon 39% | SNB-75 CNS 40.3% | SNB-19 CNS 36.8% | PC-3 prostate 34% | UACC-62 melanoma 58.7% | LOX IMVI melanoma 44.2% | SK-MEL-28 melanoma 53%
